Screening data as filed in PubChem.
Most compounds without a hit are left out; they make up all but 7.2% or so of the library.
HCV inhibitor: blocks hepatitis C virus; Huh7.5.1 HCVcc-Cre infection, luciferase reporter, 44 h; Potency, µM (highest dose often 41.8 µM), without a hit: at the top dose activity change, negative = inhibition, usual class: inhibitors; actives 3.4% (n = 340,000)
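Reporter virus HCVcc-Cre (~0.5 moi) infects cells exposed to compound; seeding density 1,000 cells/well with 4 h settling beforehand. Luminescence, 15 sec read, taken 44 h post-infection following a 15 min RT substrate incubation.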
RE007 growth inh: less growth of the S. pombe RE007 Vpr strain; S. pombe RE007 Vpr strain, BacTiter-Glo ATP luminescence, 24 h; Potency, µM (doses to about 92.2 µM), for inactives: at the top dose activity change, negative = less growth, hits mostly inhibitors; actives 0.21% (n = 360,000); active means well fitted falling curve with a large enough effect; inconclusive means small, poorly fitted or top-dose-only effect; inactive means no such curve, though single readings can be large or run the other way; further: nearly all actives have a fitted effect of over 50% in size
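Fission yeast RE007 carrying one integrated HIV-1 vpr copy, seeded at OD 0.01 in PMG+AL medium with 23 nL pinned compound. Grown 24 h at 30 degrees; viability read by BacTiter-Glo luminescence after 5 min.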
Sm TGR block: inhibitors of Schistosoma mansoni thioredoxin glutathione reductase. Q962Y6. purified TGR, DTNB reduction, TNB absorbance 405 nm. Potency, µM (titrated, usually from 114 µM), without a hit: at the top dose activity change, negative = inhibition, usual class: inhibitors. actives 3% (n = 360,000); further: nearly all actives have a fitted effect of over 60% in size
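Kinetic colorimetric format: TGR-catalysed, NADPH-driven DTNB reduction monitored via TNB absorbance. Enzyme dispensed at 20 nM; compound exposure 15 min at room temperature before reaction start.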
LASV entry inh: inhibitors of Lassa virus binding or cell entry. Lassa virus pseudotype entry inhibition, cell reporter. Potency, µM (series often up to 37.9 µM), for inactives: at the highest dose activity change, negative = inhibition, usual class: inhibitors. actives 1.2% (n = 300,000); calls by dose curve; tested in HEK293 cells; further: nearly all actives have a fitted effect of over 50% in size
Marburg entry inh: inhibitors of Marburg virus binding or cell entry. Marburg virus pseudotyped entry inhibition, cell reporter. actives 1.8% (n = 300,000). Potency, µM (highest dose often 37.8 µM), inactives show at the highest dose activity change, negative = inhibition, most hits filed as inhibitors; calls by dose curve; tested in HEK293 cells
FMDV antiviral: blocks foot and mouth disease virus; FMDV antiviral cell-based qHTS; Potency, µM (series often up to 57.9 µM), for inactives: at the top dose activity change, negative = inhibition, usual class: inhibitors; actives 1.2% (n = 410,000); AID 1159524; calls by dose curve; tested in HEK293T cells; further: read-out not given here; nearly all actives have a fitted effect of over 45% in size
Starred values were filed as active, the others as inactive; ? = inconclusive; nt = no result shown; ! = a repeat was not active; [ ] = another dose, or the depositor's remark. Unless noted, the call rests on the fitted dose curve; in most records, active means well fitted curve in the direction sought with a large enough effect; inconclusive means small, poorly fitted or top-dose-only effect, or another doubt; inactive means no such curve, though single readings can be large; an effect the other way counts as inactive or inconclusive. On the % scale 0 is the no-effect control and ±100 the full control effect; potency means the concentration at half of the fitted maximal effect.

SMILES | HCV inhibitor | RE007 growth inh | Sm TGR block | LASV entry inh | Marburg entry inh | FMDV antiviral
O=C(CSc1n[nH]c(-c2ccccn2)n1)Nc1cccc(Cl)c1 | 10µM* | 7.5% | -0.1% | ? | ? | -19.5%
COc1cc(N/N=C(\C)c2ccc(N)cc2)nc(-c2ccccc2)n1 | 11.2µM* | 5.0% | -0.8% | nt | nt | 16.9%
Oc1ccccc1/C=N/NC(=S)NCCc1ccccc1 | 11.2µM* | 6.7% | 4.0% | 0.5%[46.1 µM] | ? | 12.3%
CC(=O)c1ccc(N2CCN(S(=O)(=O)c3cc(-c4onc(C)c4C)ccc3C)CC2)cc1 | nt | nt | -0.1% | -5.5%[46.1 µM] | nt | ?
COc1ccccc1NC(=O)Nc1ccc(Cc2ccncc2)cc1 | -15.7% | 23.1% | 9.2% | ? | 14.5%[46.1 µM] | 6.2%
O=C(/C=C/c1ccc(OC(F)F)cc1)OCC(=O)N1CCN(C(=O)c2ccco2)CC1 | ? | -13.1% | -6.0% | ? | -2.5% | ?
COc1ccccc1N1CCN(S(=O)(=O)c2cc(C(=O)Nc3ccc(Oc4ccccc4)cc3)ccc2F)CC1 | nt | nt | 4.7% | ? | nt | ?
Cn1cccc1C(=O)N1CCC2(CCN(Cc3ccc(C#N)cc3)CC2)CC1 | nt | nt | nt | nt | nt | -23.2%
CCOC(=O)N1CCN(C(=O)CCS(=O)(=O)c2ccc3c(c2)CC(C)N3C(=O)CC)CC1 (stereo unspecified) | -17.6% | 0.0% | 22.4µM* | nt | nt | -24.2%
Oc1ccc2c3c1OC1c4oc5ccccc5c4C[C@@]4(O)[C@@H](C2)N(CC2CC2)CC[C@]314 (stereo partly specified) | -5.4% | -10.0% | nt | nt | nt | -2.0%
S=C(Nc1ccc(Nc2ccccc2)cc1)NC1CCCCCC1 | ? | 6.7% | nt | ? | ? | 28.2µM*
COc1ccc(/C=N/n2cnnc2SCc2ccccc2)cc1 | -6.6% | -14.9% | 13.8% | ? | -17.2%[46.1 µM] | -11.3%
COc1ccc2c(c1)c(C(C)=O)c(C)n2CCc1ccc(OC)c(OC)c1 | ? | -2.7% | 2.6% | nt | nt | ?
O=C(NCc1ccccc1F)C1CCN(Cc2cc3ccccc3n2Cc2cccc(Cl)c2)CC1 | nt | nt | 12.6µM* | ? | nt | -17.5%
CCN(CC)c1ccc(/C=C2\SC(=O)N(C(C)C)C2=O)o1 | 10µM* | ? | 1.78µM* | ? | 11.2µM* | 19.3%
Cn1cnc([N+](=O)[O-])c1C(=O)Nc1cccc([N+](=O)[O-])c1 | 3.9% | 9.8% | 4.5% | nt | nt | -9.1%
COc1ccc(COCC(O)CN2CCN(S(=O)(=O)c3c(F)cccc3F)CC2)cc1OC (stereo unspecified) | 35.5µM* | 3.7% | nt | -19.4% | -16.5% | -11.6%
Cc1cc(-c2nc3ncccc3o2)ccc1NC(=O)c1ccc(Br)cc1 | nt | nt | 3.4% | -1.9%[46.1 µM] | -3.2%[46.1 µM] | -14.6%
O=C1NC(=O)/C(=C\c2ccccc2Oc2ccc(F)c(F)c2)S1 | ? | -13.0% | 0.0% | 2.0% | 11.4% | ?
CCCN(CCC)C1=N/C(=C\c2ccco2)C(=O)N1c1ccccc1 | 7.2% | -13.1% | 15.8µM* | 15.8% | -3.4% | -6.1%
CCOc1ccccc1NC(=O)c1ccccc1-c1nc(-c2ccccc2OC)no1 | 11.2µM* | 11.7% | 2.9% | ? | ? | -10.8%
COc1ccc(C2NC(Cc3ccccc3)(C(=O)O)C3C(=O)N(c4ccccc4OC)C(=O)C23)cc1 (stereo unspecified) | 28.1% | 2.3% | 22.4µM* | 12.8% | 1.1% | 8.3%
COc1ccc(C(c2c(O)ccc3ccccc23)N2CCOCC2)c(OC)c1 (stereo unspecified) | ? | -5.3% | 3.55µM* | 2.1% | 4.0% | -0.8%
Cc1cc(NCCCCCCCNc2cc(C)nc3cc([N+](=O)[O-])ccc23)c2ccc([N+](=O)[O-])cc2n1 | 10µM* | -20.7% | nt | ? | ? | 0.0%
O=[N+]([O-])c1cc(C(F)(F)F)ccc1N1CCCC(O)C1 (stereo unspecified) | -10.4% | 6.8% | 7.1% | 2.2% | ? | -5.2%
SMILES | HCV inhibitor | RE007 growth inh | Sm TGR block | LASV entry inh | Marburg entry inh | FMDV antiviral
COc1ccc(-c2cccc3c2OC(CNC(=O)c2ccccc2-n2cccn2)C3)nn1 (stereo unspecified) | nt | nt | nt | nt | nt | -1.7%
Cc1ccc(CNC(=O)CCCOc2cc(=O)n(C)c3ccccc23)o1 | -23.0% | -0.2% | 12.6µM* | -11.4% | -0.9% | 15.9%
COc1cccc(N2CCN(C(=O)CCc3c(C)nc4c(c3C)c(=O)n(C)c(=O)n4C)CC2)c1 | nt | nt | -0.5% | 17.0%[46.1 µM] | 16.5%[46.1 µM] | 0.0%
CC(C)S(=O)(=O)c1csc(C(=O)Nc2ccc(F)cc2)c1N | 3.16µM* | ? | -3.8% | ? | ? | ?
O=C(CN1N=C(c2ccccc2)CCC1=O)NCc1ccc(F)cc1Cl | nt | nt | 9.3% | ? | nt | 0.9%
Oc1[nH]c2ccccc2c1C1=NCCCC1 | 35.5µM* | 1.9% | 11.2% | 8.3% | 7.1% | 17.4%
Cc1ccc(Cl)cc1N1CCN(C(=O)c2cn(C)c3ccc(S(=O)(=O)N4CCCC4)cc3c2=O)CC1 | nt | nt | 1.6% | -2.8%[46.1 µM] | -19.8%[46.1 µM] | -1.5%
NC(N)=N/N=C/c1ccc(Cl)cc1Cl | ? | -5.8% | -4.6% | ? | 3.16µM* | 0.0%
Cc1cccc(N(CC(O)Cn2c3ccccc3c3ccccc32)S(=O)(=O)c2ccc(F)cc2)c1 (stereo unspecified) | nt | nt | 13.1% | ? | ? | ?
CSc1nc(O)c(C(c2ccc(OC(C)C)cc2)c2c(O)nc(SC)[nH]c2=O)c(=O)[nH]1 | 3.1% | -0.6% | nt | 4.5% | 4.1% | -28.2%
O=C(C1CCCCC1)N1C[C@H](O)[C@H](n2cc(C3CC3)nn2)C[C@@H]1c1ccc(Cl)cc1 | nt | nt | nt | -14.9%[46.1 µM] | nt | nt
COc1ccc(C(=O)N/N=C/c2ccc(OC)c(OS(=O)(=O)c3ccccc3)c2)cc1 | 10µM* | -11.5% | -1.5% | ? | ? | -11.3%
COc1ccc(C(=O)N2CCC3(CCN(Cc4ccccc4OC)CC3)CC2)cc1 | nt | nt | nt | nt | nt | -7.6%
COc1cc2c(cc1NC(=O)CN(C)Cc1ccc(OC)c(OC)c1)oc1ccccc12 | 3.55µM* | -5.6% | -1.0% | nt | 1.1% | 0.0%
CC[C@]1(c2ccccc2C)ON(c2ccccc2C(F)(F)F)C1=O | 0.3% | 10.2% | 56.2µM* | nt | nt | 0.0%
COc1ccc(-c2ccc(NS(=O)(=O)c3ccccc3Cl)cc2)nn1 | nt | nt | 3.1% | ? | nt | 4.6%
O=[N+]([O-])c1ccc(CNCCc2ccccc2)cc1 | 7.7% | 2.6% | -20.2% | nt | nt | 5.9%
